Measured values: PubChem BioAssay AID2685 (National Center for Advancing Translational Sciences (NCATS), 2010)
Hit rate of the full screen: of about 320,000 compounds, about 2,100 (0.66%) were called active. Roughly 53% stayed inconclusive and do not appear here. This is one part of a sample in which actives are shown more often than they occur. The call rests on the fitted dose curve; in most records, active means well fitted inhibition curve with a large enough effect in the signal ratio, with a control signal flat (not every such curve was filed as active); inconclusive means small, poorly fitted or top-dose-only effect, or effect the other way, or a change in a side signal; inactive means flat fitted curve, though single readings scatter; the % refers to the signal ratio.

Experiment: qHTS Assay for Lipid Storage Modulators in Drosophila S3 Cells;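 on cell number change: cells counted by Cell Tracker Red CMTPX staining in the red channel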; on lipid storage change, negative = inhibition: on the % scale 0 is the no-effect control and ±100 the full control effect
Details: BODIPY lipid droplet fluorescence, 18-24 h, cells fed with added oleic acid; cell number change: measured here: cell count max response; series mostly up to 46.1 µM; lipid storage change, negative = inhibition: at the top concentration
Summary of the method: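 Drosophila S3 cells got compounds at several concentrations plus oleic acid (400 uM solution). Laser-scanning cytometry with 488 nm excitation read lipid droplets at 500-530 nm and cells at 575-640 nm. Percent activity was relative to 20 uM Triacsin C.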
Potency means the concentration at half of the fitted maximal effect.

Which results are given for `Cc1ccc(S(=O)(=O)N2CCOCC2)cc1NC(=O)COC(=O)CCC(=O)c1ccc(F)cc1`?
lipid storage change, negative = inhibition: 17% (inactive); cell number change: 14.2%

With `Cc1ccc(CSc2nnc([C@@H]3CCCN3C(=O)OC(C)(C)C)o2)cc1` as the molecule, how does the “lipid storage change, negative = inhibition” value read?
The value was 3.95% (inactive).

And the cell number change?
Its cell number change is 17.7%.

Which results are given for `COc1ccc(CCNC(=O)C(NC(=O)OCc2ccccc2)C(C)C)cc1OC` (configuration not stated)?
lipid storage change, negative = inhibition: 3.69% (inactive); cell number change: 2.79%

Which “lipid storage change, negative = inhibition” value does the source give for `O=C(N1CCCCC1)C12CC3CC(CC(C3)C1)C2` here?
The value was 0.667% (inactive).

And the cell number change?
Its cell number change is -0.102%.

With `CC(C)(C)NC(=O)NC(=O)CN1CCCc2ccccc21` as the molecule, how does the “outcome” value read?
Its value is “inactive”.

What about the cell number change of the same molecule?
Its cell number change is -16.4%.

With `Cc1ccc(NS(=O)(=O)N(C)C)cc1` as the molecule, how does the “outcome” value read?
The value was “inactive”.

With `Cc1ccc(NC(=O)CCC(=O)Nc2ccc(C)cc2)cc1` as the molecule, how does the “lipid storage change, negative = inhibition” value read?
Its value is -11.2% (inactive).

And the cell number change?
The cell number change was -16.8%.

With `COc1cccc(NC(=O)c2sc3nc4n(c(=O)c3c2C)CCC4)c1` as the molecule, how does the Potency read?
Its Potency is 4.11 µM (active).

And the cell number change?
The cell number change was -27.4%.

For `COc1ccc(CNS(=O)(=O)c2c(C(=O)N3CCCCC3)c(C)n(C)c2C)cc1`, which “outcome” value is on record?
The value was “inactive”.

What about the cell number change of the same molecule?
The cell number change was -6.92%.

Which results are given for `COc1ccc(S(=O)(=O)Nc2ccccc2C(=O)N2CCOCC2)cc1C`?
outcome: inactive; cell number change: -5.26%

Which results are given for `COc1ccc(NS(=O)(=O)c2ccc(N)c(C(=O)O)c2)cc1`?
Potency: 20.6 µM (active); cell number change: 1.73%

Which “lipid storage change, negative = inhibition” value does the source give for `CCC1(C(=O)OC)NC(c2ccco2)C2C(=O)N(c3ccccc3)C(=O)C21` (configuration not stated) here?
Its value is 3.55% (inactive).

What about the cell number change of the same molecule?
Its cell number change is 5.03%.

Which “lipid storage change, negative = inhibition” value does the source give for `O=C(C1=C(O)C(=O)N(c2ncccn2)C1c1ccc(Cl)cc1)c1ccco1` (configuration not stated) here?
The value was -11.9% (inactive).

And the cell number change?
The cell number change was 8.73%.

Which “lipid storage change, negative = inhibition” value does the source give for `CCOC(=O)N1CCN(c2c(N3CCN(c4ccc(OC)cc4)CC3)c(=O)c2=O)CC1` here?
Its value is 2.64% (inactive).

And the cell number change?
Its cell number change is 5.73%.

Which “outcome” value does the source give for `CC(=O)Nc1ccc2nc(NS(=O)(=O)c3ccc(C)cc3)sc2c1` here?
The value was “inactive”.

What about the cell number change of the same molecule?
Its cell number change is 2.04%.

For `CCN1CCN(c2cc(C)nc(-c3ccccc3O)n2)CC1`, which “lipid storage change, negative = inhibition” value is on record?
The value was 8.28% (inactive).

And the cell number change?
Its cell number change is 0.893%.

With `CN1/C(=C/C=C(/C#N)C(N)=O)C(C)(C)c2ccccc21` as the molecule, how does the “lipid storage change, negative = inhibition” value read?
Its value is -1.55% (inactive).

And the cell number change?
Its cell number change is 13.2%.

Which Potency does the source give for `COc1ccccc1NC(=O)NN1CCCCC1` here?
Its Potency is 0.58 µM (active).

What about the cell number change of the same molecule?
The cell number change was 17.6%.

For `CN(C)c1ccc(C=NCCC2(O)CCOC(C)(C)C2)cc1` (configuration not stated), which “lipid storage change, negative = inhibition” value is on record?
The value was 6.27% (inactive).

And the cell number change?
Its cell number change is 2.42%.

Which results are given for `O=C(Nc1ccncc1)C1CCN(S(=O)(=O)c2cccc(C(F)(F)F)c2)CC1`?
lipid storage change, negative = inhibition: 9.54% (inactive); cell number change: -3.08%

Which “outcome” value does the source give for `CN(c1ccccc1)S(=O)(=O)c1ccc(C(=O)N2CCCC2)cc1` here?
Its value is “inactive”.

What about the cell number change of the same molecule?
Its cell number change is -4.2%.

Which “lipid storage change, negative = inhibition” value does the source give for `Cc1nn(Cc2ccc(Cl)cc2)c(C)c1NC(=O)CCCn1nc([N+](=O)[O-])c(Cl)c1C` here?
The value was -11.9% (inactive).

What about the cell number change of the same molecule?
Its cell number change is -11.8%.

Which results are given for `O=C(Nc1ccccn1)c1sc2cccc(F)c2c1Cl`?
lipid storage change, negative = inhibition: 1.57% (inactive); cell number change: 9.28%

What does the source list for `Cc1noc(C)c1C(=O)OCC(=O)Nc1cccc(S(=O)(=O)N(C)C)c1`?
lipid storage change, negative = inhibition: 3.18% (inactive); cell number change: -1.55%
